Experimental data from article PMC4336329 (PLoS ONE, 2015).
The whole screen tested about 310,000 compounds, of which about 14,000 (4.5%) showed an effect of 50% or more. Effects have a minus sign here. The full list was thinned out, with strong results kept by preference.

biological target: human ether-à-go-go-related gene (hERG) potassium channel (human, UniProt Q12809); experiment: primary screen, population patch clamp on CHO cells stably expressing hERG; higher = less effect of the substance
Sequence (Q12809 whole entry, looked up): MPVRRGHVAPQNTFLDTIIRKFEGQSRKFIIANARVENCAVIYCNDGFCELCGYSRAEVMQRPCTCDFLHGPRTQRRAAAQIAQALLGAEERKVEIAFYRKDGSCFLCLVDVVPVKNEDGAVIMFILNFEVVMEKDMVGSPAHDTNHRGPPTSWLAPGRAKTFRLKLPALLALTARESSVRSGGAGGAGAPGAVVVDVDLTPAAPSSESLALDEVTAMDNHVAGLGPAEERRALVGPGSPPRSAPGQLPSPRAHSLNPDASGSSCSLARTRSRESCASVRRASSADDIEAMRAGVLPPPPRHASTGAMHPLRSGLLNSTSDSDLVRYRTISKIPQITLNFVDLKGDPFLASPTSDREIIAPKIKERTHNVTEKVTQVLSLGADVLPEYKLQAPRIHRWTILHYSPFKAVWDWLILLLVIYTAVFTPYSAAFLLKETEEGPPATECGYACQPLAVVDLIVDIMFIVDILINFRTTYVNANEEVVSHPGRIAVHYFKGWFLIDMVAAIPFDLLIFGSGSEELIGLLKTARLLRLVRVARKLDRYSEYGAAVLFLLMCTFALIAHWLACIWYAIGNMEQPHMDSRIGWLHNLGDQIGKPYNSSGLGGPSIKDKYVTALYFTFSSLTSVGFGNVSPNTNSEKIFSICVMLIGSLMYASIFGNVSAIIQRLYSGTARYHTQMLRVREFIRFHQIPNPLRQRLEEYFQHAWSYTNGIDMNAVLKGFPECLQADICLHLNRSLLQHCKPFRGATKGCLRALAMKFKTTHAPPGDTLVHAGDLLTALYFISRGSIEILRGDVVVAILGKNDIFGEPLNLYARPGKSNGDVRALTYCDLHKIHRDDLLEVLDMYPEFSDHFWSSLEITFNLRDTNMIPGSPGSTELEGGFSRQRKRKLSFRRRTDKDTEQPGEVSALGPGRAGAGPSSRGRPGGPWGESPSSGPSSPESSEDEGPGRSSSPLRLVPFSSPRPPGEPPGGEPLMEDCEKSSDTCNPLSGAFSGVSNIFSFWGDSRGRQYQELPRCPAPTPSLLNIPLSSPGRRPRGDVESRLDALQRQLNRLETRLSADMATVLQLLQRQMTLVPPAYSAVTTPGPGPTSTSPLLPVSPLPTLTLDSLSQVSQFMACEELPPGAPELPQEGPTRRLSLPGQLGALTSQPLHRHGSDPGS
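Further: peak tail current of the secondary pulse compared with the same well before compound.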

Row | SMILES | hERG current change (%, negative = inhibition) at 10uM
1 | COc1ccc(N(CC(=O)Nc2cccnc2)S(=O)(=O)c2ccc(C)cc2)cc1Cl | -16.9%
2 | COc1ccc(C2CC(c3ccc(OC)c(OC)c3)=NN2C(=O)c2ccccc2)cc1 (stereo not shown) | 9.33%
3 | O=C(Oc1ccc(/C=N/NC(=O)c2ccccc2F)cc1)c1ccccc1 | 10.3%
4 | COC(=O)CSc1nnc(CNc2ccc(Cl)cc2)n1Cc1ccccc1 | -54.7%
5 | CN1CCN(CC(O)COc2ccccc2)CC1 (stereo not shown) | -0.905%
6 | CC(=O)N1CCN(Cc2nc3cc(Cl)ccc3c(=O)[nH]2)CC1 | -31.7%
7 | OCCCc1cn(-c2ccccc2)c2ccccc12 | 7.41%
8 | COc1ccc(CC(=O)Nc2cc(C)ccc2O)cc1OC | 4.22%
9 | Fc1ccc(C(c2nnnn2Cc2ccccc2)N2CCSCC2)cc1 (stereo not shown) | -2.85%
10 | CCOC(=O)C1(CCOc2ccccc2)CCN(Cc2cccc(-n3cccn3)c2)CC1 | -79.3%
11 | CCOC(=O)c1ccc(Nc2ncnc3ccc(C)cc23)cc1 | 6.65%
12 | COCCNC(=O)/C(C#N)=C/c1ccc(O)cc1 | 10.6%
13 | COC(=O)c1cc(S(=O)(=O)NCCc2ccccc2)c[nH]1 | 5.93%
14 | CCOc1cc(-c2nc(C)c(C(C)=O)n2O)ccc1OCC(=O)Nc1ccccc1 | -0.49%
15 | CCN(CC)CCCn1c2c(c(SCC(=O)Nc3ccc4c(c3)OCO4)nc1=O)CCC2 | -44.6%
16 | COC(=O)c1cccc([N+](=O)[O-])c1CN1CCCC(C(N)=O)C1 (stereo not shown) | 18.4%
17 | CN1CCN(C2CCCCC2NS(=O)(=O)c2ccc(Cl)cc2)CC1 (stereo not shown) | -29.8%
18 | COC(=O)c1ccc([C@H]2CC(=O)O2)cc1 | 1.35%
19 | Cc1ccc(C(=O)N2CCc3ccccc32)cc1NC(=O)c1ccco1 | -68.1%
20 | N#CCCN1CCN(C2=NC(=O)/C(=C\c3cccs3)S2)CC1 | -52.4%
21 | CCCNC(=S)Nc1ccc(Oc2ccccc2)cc1 | -10.8%
22 | O=C(COC(=O)C1=COCCO1)Nc1cccc(S(=O)(=O)N2CCOCC2)c1 | 10.8%
23 | COc1ccc(CCNC(=O)C2CCCN(S(C)(=O)=O)C2)cc1OC (stereo not shown) | 12%
24 | CC(C)C(=O)Nc1ccc(NC(=O)c2ccc(COc3ccccc3)cc2)cc1 | 16.3%
25 | CC1CCCCC1NC(=O)C1CCN(c2c3c(nc4ncnn24)CCC3)CC1 (stereo not shown) | 4.49%
26 | Cc1c(-c2ccccc2)c(=O)oc2ccc(O)cc12 | 13.8%
27 | CCOC(=O)N1CCN(C(=O)/C(=C/c2ccc(Br)cc2)NC(=O)c2ccc(OC)cc2)CC1 | -78.2%
28 | CCN(C1CCS(=O)(=O)C1)S(=O)(=O)c1ccc2ccccc2c1 (stereo not shown) | -10.5%

Row | SMILES | hERG current change (%, negative = inhibition) at 10uM
29 | CCOC(=O)c1ccc(NC(=O)CCc2nc(-c3cccc(C)c3)no2)cc1 | 7.13%
30 | O=C1CCN(Cc2ccc(Cl)cc2)N1 | 10.8%
31 | CC(=O)Nc1ccc(SC[C@H](Cc2ccccc2)N2CC[C@@H](O)CCC2=O)cc1 | -7.75%
32 | COc1ccc(C2c3ccc(O)cc3Oc3ncn(CCN4CCOCC4)c(=N)c32)cc1OC (stereo not shown) | -11.8%
33 | Cc1noc(C)c1S(=O)(=O)N(CC(=O)N1CCn2c1nc1ccccc12)c1ccc(C(C)C)cc1 | -14.9%
34 | COc1ccc(NC(=O)c2cc3ccc(O)cc3o/c2=N\O)cc1 | 2.99%
35 | O=C(CSc1nn(-c2ccc(Cl)cc2)c(=S)s1)N1CCN(C(=O)c2ccco2)CC1 | -70.5%
36 | O=C(Cn1c(-c2cscn2)nc2ccccc21)Nc1ccc(Cl)cc1 | -7.59%
37 | COc1ccccc1NC(=O)N1CCC(c2nc3cc(C)c(C)cc3[nH]2)CC1 | -53.3%
38 | CN1CCN(CCCCOc2ccccc2-c2ccccc2)CC1.O=C(O)C(=O)O | -38.2%
39 | CCN(CC)CCNC(=O)c1ccc(Cl)c(S(=O)(=O)N2CCCCCC2)c1.Cl | -67.4%
40 | Cc1ccc(C(=O)OCC(=O)Nc2cccc(S(=O)(=O)NC3=NCCCCC3)c2)c(C)c1 | -15.4%
41 | CC(C)(C)c1ccc(/C=C(\c2nc3ccccc3[nH]2)S(=O)(=O)c2ccccc2)cc1 | 0.84%
42 | CN(C)CC(O)COc1cccc(OCC(O)CN(C)C)c1.Cl (stereo not shown) | 11.8%
43 | COc1ccccc1N1CCN(C(=O)COc2cc(C)ccc2C)CC1 | -18.3%
44 | C=CCN=C1N[C@@H](c2ccccc2)C(C(=O)OC)=C(C)N1CC | 1.27%
45 | Cl.c1ccc2c(N3CCNCC3)nsc2c1 | -5.8%
46 | CCCn1cnc2cc(NCc3cccc(OC)c3O)ccc21 | -29.3%
47 | COc1ccc(-c2cn(Cc3ccc(C(N)=O)cc3)c(-c3ccc(Cl)nc3)n2)cc1 | -71.4%
48 | COc1ccc(CCNC(=O)Cn2nc([N+](=O)[O-])c(Br)c2C)cc1OC | -0.503%
49 | O=C(CNC(=O)c1ccco1)Nc1ccncc1 | -5.14%
50 | Cc1nc2cc(C(F)(F)F)ccc2n1C1CCN(Cc2nnnn2CCc2ccccc2)CC1 | -68.4%
51 | O=C(NCC1OCCCN1S(=O)(=O)c1ccc(F)cc1)C(=O)NC1CCCC1 (stereo not shown) | -15.8%
52 | O=C(NC1CC1)c1ccc(CS(=O)(=O)c2c(Cl)cccc2Cl)o1 | -5.87%
53 | COc1ccc(N(CC(=O)NC2CC3CCC2C3)S(=O)(=O)c2ccccc2)cc1Cl (stereo not shown) | -19.4%
54 | O=C(CCc1nc2ccccc2[nH]1)N1CCN(C(=O)c2ccco2)CC1 | 6.93%
55 | O=C(CSc1nncn1-c1ccccc1)Nc1ccccc1 | -0.536%
